One may read the Inhibition as the relative decrease from the control value, in per cent.

The results in this text go back to ChEMBL document CHEMBL4513139, “CO-ADD screening of University of Strathclyde (UK) compounds”.

Molecules are shown by their SMILES. Potency and affinity values are given separately.

One assay has as its system Klebsiella pneumoniae. The following applies: Concentration 32 ug.mL-1; ASSAY_TEST Inhibition of Bacterial Growth; detection method Absorption (OD600); MEDIA CAMHB; plate type 384well; NBS; CORNING #3640; time 18 hr.
Another assay deals with Candida albicans. The following applies: 32 ug/mL.
The test system of a further assay is Cryptococcus neoformans. The following applies: Concentration 32 ug.mL-1; ASSAY_TEST Inhibition of Fungal Growth; detection method Resazurin; Absorption (OD600-OD570); plate type 384well; NBS; CORNING #3640. (In general: The colour change of resazurin is a common sign of viable cells or microbes.)

For `COC(=O)CCC(=O)Nc1cc(C(=O)Nc2cc(C(=O)NCCN3CCOCC3)n(C)c2)n(C)c1.O=C(O)C(F)(F)F`, the Inhibition is 8.45% in the assay with Klebsiella pneumoniae, 1.41% with Candida albicans and -63.38% in the assay on Cryptococcus neoformans.
The corresponding values for `COC(=O)c1ccc(C(=O)Nc2cc(C(=O)Nc3cc(C(=O)NCCN4CCOCC4)n(C)c3)n(C)c2)cc1.O=C(O)C(F)(F)F` are 8.44%, 7.27% and -98.27%.
For `Cc1ncc(Cn2cc(CCCO)nn2)c(N)n1` the same measures were -1.34%, 0.26% and -29.76%.
For `CC(C)CCc1sc(NC(=O)c2cc(NC(=O)c3ccc(/C=C/c4cc5ccccc5nc4Cl)cc3)cn2C)nc1C(=O)NCCN1CCOCC1.O=C(O)C(F)(F)F` the same measures were -4.36%, 2.62% and -70.82%.
In the case of `Cc1ncc(Cn2cc(CCC(=O)O)nn2)c(N)n1.O=C(O)C(F)(F)F`, the Inhibition is -1.46% with Klebsiella pneumoniae, 2.33% in the assay on Candida albicans and -50.97% with Cryptococcus neoformans.
Regarding `CN(C)CCCNC(=O)c1cc(NC(=O)c2cc(NC(=O)c3cc4ccccc4cn3)cn2C)cn1C.O=C(O)C(F)(F)F`, the values for the Inhibition with Klebsiella pneumoniae, with Candida albicans and with Cryptococcus neoformans were 12.4%, 3.58% and -81.77%, respectively.
With `Cc1ncc(CNc2ccccc2F)c(N)n1`, the figures for the Inhibition in the assay on Klebsiella pneumoniae, in the assay with Candida albicans and in the assay with Cryptococcus neoformans were 12.81%, 1.65% and -54.68%, respectively.
As to `Cn1cc(NC(=O)c2cc(NC(=O)c3sc(N)nc3C(F)(F)F)cn2C)cc1C(=O)NCCC(=N)N.O=C(O)C(F)(F)F`, the Inhibition is -8.6% in the assay on Klebsiella pneumoniae, 5.72% in the assay on Candida albicans and -104.75% in the assay on Cryptococcus neoformans.
